FAS TE block = blocks the thioesterase domain of human fatty acid synthase; inhibition, % at 15 µM; P49327; recombinant FAS-TE, OMFH fluorogenic substrate, fluorescence endpoint; 0.67% of 360,000 active;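 active means compounds whose normalised, plate-corrected inhibition of enzyme fluorescence in the single-dose primary screen is 50% or more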;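 further: 0% = DMSO with enzyme and 100% = substrate without enzyme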
Target sequence (P49327 whole entry, looked up, the tested form may be a part): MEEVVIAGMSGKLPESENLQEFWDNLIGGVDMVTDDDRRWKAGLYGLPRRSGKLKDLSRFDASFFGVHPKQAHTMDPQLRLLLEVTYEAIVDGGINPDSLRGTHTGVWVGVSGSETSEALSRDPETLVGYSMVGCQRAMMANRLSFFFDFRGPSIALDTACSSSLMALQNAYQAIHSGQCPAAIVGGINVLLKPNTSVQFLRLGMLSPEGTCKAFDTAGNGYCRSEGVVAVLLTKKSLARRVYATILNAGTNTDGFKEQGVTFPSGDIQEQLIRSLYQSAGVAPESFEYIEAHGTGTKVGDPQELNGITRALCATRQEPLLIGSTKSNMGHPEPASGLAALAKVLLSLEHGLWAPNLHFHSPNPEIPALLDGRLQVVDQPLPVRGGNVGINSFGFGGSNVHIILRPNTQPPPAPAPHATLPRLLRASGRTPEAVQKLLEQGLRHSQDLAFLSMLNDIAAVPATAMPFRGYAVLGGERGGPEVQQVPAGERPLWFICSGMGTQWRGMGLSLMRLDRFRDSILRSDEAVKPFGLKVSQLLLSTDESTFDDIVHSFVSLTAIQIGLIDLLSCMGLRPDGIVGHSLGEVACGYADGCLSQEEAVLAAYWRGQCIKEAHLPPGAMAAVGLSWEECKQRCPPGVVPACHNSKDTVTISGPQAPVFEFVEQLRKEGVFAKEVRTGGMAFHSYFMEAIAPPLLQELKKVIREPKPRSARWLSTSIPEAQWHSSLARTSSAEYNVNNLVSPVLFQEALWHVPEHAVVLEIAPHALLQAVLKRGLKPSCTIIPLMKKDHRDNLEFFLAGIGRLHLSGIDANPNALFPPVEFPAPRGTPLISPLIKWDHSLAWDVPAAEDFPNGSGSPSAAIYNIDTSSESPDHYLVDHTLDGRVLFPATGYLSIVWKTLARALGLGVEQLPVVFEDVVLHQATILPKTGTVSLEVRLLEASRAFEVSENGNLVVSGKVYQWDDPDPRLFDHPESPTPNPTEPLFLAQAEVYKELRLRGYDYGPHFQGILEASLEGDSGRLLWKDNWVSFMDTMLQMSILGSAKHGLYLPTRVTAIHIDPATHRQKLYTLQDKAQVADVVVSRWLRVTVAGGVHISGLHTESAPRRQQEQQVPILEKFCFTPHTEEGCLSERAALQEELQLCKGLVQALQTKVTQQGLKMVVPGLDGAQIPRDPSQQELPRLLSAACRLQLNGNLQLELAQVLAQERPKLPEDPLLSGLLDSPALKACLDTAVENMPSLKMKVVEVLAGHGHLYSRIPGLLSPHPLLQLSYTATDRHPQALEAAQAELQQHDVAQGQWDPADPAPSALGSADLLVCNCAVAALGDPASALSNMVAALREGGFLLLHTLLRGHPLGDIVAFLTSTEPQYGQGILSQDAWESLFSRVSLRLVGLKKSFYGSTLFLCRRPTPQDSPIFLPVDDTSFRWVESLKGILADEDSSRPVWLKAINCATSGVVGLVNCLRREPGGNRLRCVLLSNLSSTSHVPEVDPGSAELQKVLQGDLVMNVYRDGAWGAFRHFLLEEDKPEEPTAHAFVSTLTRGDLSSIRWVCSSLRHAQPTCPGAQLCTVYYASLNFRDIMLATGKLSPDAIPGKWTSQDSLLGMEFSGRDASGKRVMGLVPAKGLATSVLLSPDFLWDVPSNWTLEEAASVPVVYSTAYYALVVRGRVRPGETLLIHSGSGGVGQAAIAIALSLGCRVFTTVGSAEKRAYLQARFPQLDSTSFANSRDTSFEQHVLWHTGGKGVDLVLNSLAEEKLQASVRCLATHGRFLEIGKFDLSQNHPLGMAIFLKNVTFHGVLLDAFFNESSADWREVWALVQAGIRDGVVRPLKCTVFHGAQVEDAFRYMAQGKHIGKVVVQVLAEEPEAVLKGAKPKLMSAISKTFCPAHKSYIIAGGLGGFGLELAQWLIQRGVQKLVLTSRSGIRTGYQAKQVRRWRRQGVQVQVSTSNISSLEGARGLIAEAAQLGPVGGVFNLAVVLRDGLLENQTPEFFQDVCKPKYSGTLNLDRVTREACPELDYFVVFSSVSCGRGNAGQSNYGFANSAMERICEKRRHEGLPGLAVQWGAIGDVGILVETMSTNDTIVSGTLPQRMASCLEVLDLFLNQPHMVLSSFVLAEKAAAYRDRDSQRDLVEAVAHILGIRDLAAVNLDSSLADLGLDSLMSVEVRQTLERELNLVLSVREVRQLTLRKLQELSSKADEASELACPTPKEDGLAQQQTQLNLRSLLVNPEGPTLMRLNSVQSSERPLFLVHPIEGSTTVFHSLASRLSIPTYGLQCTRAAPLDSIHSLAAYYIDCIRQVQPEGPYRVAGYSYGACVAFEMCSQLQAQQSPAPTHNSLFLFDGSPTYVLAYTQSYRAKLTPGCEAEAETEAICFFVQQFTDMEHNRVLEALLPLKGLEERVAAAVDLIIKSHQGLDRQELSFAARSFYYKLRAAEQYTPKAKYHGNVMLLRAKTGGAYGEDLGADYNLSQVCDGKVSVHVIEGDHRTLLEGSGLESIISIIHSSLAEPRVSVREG
proKLK7 act = proKLK7 (human) activation, primary screen; P49862; purified proKLK7, EDANS-DABCYL substrate fluorescence; 100% is mature enzyme control, 0% vehicle; activation, % at 7 µM; 0.9% of 370,000 active;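 active means activation above the mean of all tested compounds plus 3 SD, computed per campaign excluding outliers beyond control limits, cut at about 13% in these data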
Neddylation inh = inhibitors of human cullin neddylation | P61081+Q13564 | TR-FRET cullin neddylation, biochemical | calls only at 25 µM | 0.58% of 360,000 active; in the data active means inhibition above about 36%
PfGluPho inh = PfG6PD (Plasmodium falciparum) enzyme inhibition. PfGluPho enzyme, NADPH resazurin-diaphorase fluorescence. inhibition, % at 20 µM. 0.78% of 350,000 active;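 active means inhibition reaching at least a set limit at 20 µM in the primary screen, cut at about 59% in these data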;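 further: 0% = DMSO wells with substrate and 100% = DMSO wells lacking glucose-6-phosphate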
KLK7 act conf = proKLK7 activation, confirmation. shares compounds with proKLK7 act. purified proKLK7, EDANS-DABCYL substrate fluorescence; scaled: vehicle 0, mature enzyme 100. 68% of 3,200 active. activation, % at 7 µM;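 active means activation, as change over the incubation, above the mean of all tested compounds plus 3 SD, cut at about 13% in these data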
EDANS interfere = optically interferes with EDANS-DABCYL signal, flagging KLK7 hits; 80% of 3,200 active; EDANS-DABCYL substrate fluorescence interference, no enzyme, 4 h; solvent 0%, active enzyme control 100%; activation, % at 7 µM; AID 686952; shares compounds with proKLK7 act;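 active means activation above the all-compound mean plus 3 SD, ignoring values outside control-based bounds, cut at about 4.8% in these data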;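 further: value is the 4 h activation minus the activation read at time zero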
EDANS interf = EDANS fluorescence interference in dose response, no enzyme; EDANS-DABCYL peptide fluorescence interference; 20% of 250 active; shares compounds with proKLK7 act; EC50, µM;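 active means compounds that raise the fluorescence signal in this interference counterscreen, with EC50 at or below 10 µM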;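 further: intact quenched peptide substrate alone read at 355 nm excitation and 520 nm emission; signal is fluorescence gain from T0 to T4 after four hours at room temperature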
* marks the source's active call; other numbers are inactive results; i = inactive; . = not tested or not shown; + = active, no number. Rows were chosen to be rich in hits. Some 2.7% of all compounds tested hit in one or more screens of this group.

SMILES	FAS TE block	proKLK7 act	Neddylation inh	PfGluPho inh	KLK7 act conf	EDANS interfere	others
CC(NC(=O)c1ccccc1Cl)C1CC2CCC1C2 (stereo unspecified)	-2.5	0.5	i	-13.8	.	.
Nc1ccc2c(c1)[nH]c(=O)c1ccccc12	-0.2	38.5*	.	46.5	48.8*	46.9*
Cc1ccc(S(=O)(=O)CCC(=O)Oc2ccc3c(C)cc(=O)oc3c2)cc1	10.0	24.3*	.	13.2	123.3*	108.7*
Nc1cccc2[nH]c(=O)c3ccccc3c12	-7.1	20.4*	.	15.2	21.1*	21.1*
COC(=O)c1ccc(S(=O)(=O)N2CCC(NC(=O)COc3ccc(F)cc3)CC2)cc1	.	-0.3	.	.	.	.
COc1ccc(C(=O)/C=C(\Nc2ccc(Br)c(C)c2)c2ccc(OC)cc2OC)c(OC)c1	.	0.2	.	.	.	.
O=C(Nc1ccc(F)cc1)OC[C@@H]1CSCCS(=O)(=O)N1	.	-0.1	.	.	.	.
O=C(Nc1ccc2nc3ccccc3nc2c1)c1ccccc1	-3.1	35.3*	i	25.8	32.1*	21.4*	EDANS interf=>69.5
O=c1nc(-c2ccccc2)c2ccccc2[nH]1	-4.5	9.1	i	-5.7	.	.
N#Cc1ccc(/C=C2\CC3(OC(=O)c4ccc(F)cc4)CCCN2C3)cc1 (stereo unspecified)	.	0.1	.	.	.	.
COc1cccc2[nH]c3c(N4CCC(C(N)=O)CC4)ncnc3c12	-5.8	25.3*	.	-1.4	46.6*	42.9*
O=c1[nH]cnc2nc(-c3ccccc3)c(-c3ccccc3)nc12	-0.9	28.8*	+	-12.3	29.0*	30.3*
Cc1nc2nc(N)nc(OCc3ccccc3)c2nc1C	-0.8	59.4*	.	10.1	75.4*	80.2*
CCN(C[C@H]1N[C@@](Cc2ccccc2)(C(=O)OC)[C@H]2C(=O)N(C)C(=O)[C@@H]12)C(=O)Nc1ccc(Cl)cc1	0.3	0.1	i	-7.2	.	.
CCc1cc2c(=O)c(-c3ccc4c(c3)OCCO4)coc2c(CN2CCCCC2C)c1O (stereo unspecified)	4.2	16.3*	.	-7.9	-95.6	-102.4
O=C1c2ccccc2C(=O)N1Nc1ccc([N+](=O)[O-])cc1[N+](=O)[O-]	4.6	-0.2	i	4.1	.	.
CC(C)Sc1nc2c(c(=O)[nH]1)C(c1cccs1)C1=C(CC(C)(C)CC1=O)N2 (stereo unspecified)	-0.2	-1.1	i	3.7	.	.
CN1CC=C2C(C#N)=C(N)C(C#N)(C#N)C(Cc3ccccc3)C2C1 (stereo unspecified)	-7.5	23.8*	i	15.9	12.0	9.3*
COc1cc(/C=C/c2nc3ccccc3c(=O)[nH]2)ccc1O	-5.5	17.0*	i	35.4	-1.0	3.0
CC(=O)Oc1ccc2c(C)cc(=O)oc2c1	1.7	60.2*	.	-7.9	540.0*	531.4*
Cn1c(C(=O)O)cc2c(=O)n3ccccc3nc21	-4.2	58.3*	.	-9.7	70.5*	78.6*
O=[N+]([O-])c1ccccc1C=Nn1c(-c2cc(-c3ccccc3)n[nH]2)n[nH]c1=S	.	0.2	.	.	.	.
CCOC(=O)CC(N)c1cccc([N+](=O)[O-])c1 (stereo unspecified)	-8.2	-0.1	i	1.3	.	.
C=CCN1C(C(=O)OC)CN(Cc2cn(Cc3ccc(Cl)cc3)nn2)CCS1(=O)=O (stereo unspecified)	.	0.4	.	.	.	.
CCC(=O)N1CCc2cc(-c3csc(NC(=O)c4ccco4)n3)ccc21	-0.8	97.8*	i	32.1	22.3*	16.4*	EDANS interf=i
SMILES	FAS TE block	proKLK7 act	Neddylation inh	PfGluPho inh	KLK7 act conf	EDANS interfere	others
CC(C)Cn1c(-c2ccc(C#N)cc2)nc2c1c(=O)[nH]c(=O)n2CC(C)C	1.3	18.1*	.	-26.1	-8.9	-10.8
CC(C)NCC(O)c1ccc(O)c(O)c1 (stereo unspecified)	-9.9	34.7*	i	18.9	46.2*	51.0*
CCCCn1c2nc3ccccc3nc2c2c(=O)n(CCC(C)C)cnc21	-3.9	-0.4	i	-8.0	.	.
Cn1cccc1CC(=O)NN=Cc1cccc(F)c1	.	0.4	.	.	.	.
Cc1ccccc1/C=N/n1c(-c2cc(-c3ccccc3)n[nH]2)n[nH]c1=S	2.7	0.2	i	32.2	.	.
Cc1cc(=O)[nH]c2cc(O)ccc12	-4.7	-123.8	.	-3.7	.	.
COCCNC(=O)COC(=O)c1cc(-c2ccc(OC)cc2)nc2ccccc12	3.5	136.8*	+	10.2	108.3*	119.1*
CC1CCCCN1Cc1c(O)ccc2c(=O)c(-c3ccccc3)coc12 (stereo unspecified)	-2.4	33.6*	.	3.2	70.5*	69.1*
C=CCOc1ccc(/C=N/NC(=O)c2c(C)nc3ccc(Cl)cn23)cc1	1.1	23.1*	i	-11.0	348.3*	333.4*
O=C(c1cnn2c(C(F)(F)F)cc(-c3cccs3)nc12)N1CCCC1	-1.8	16.1*	+	-5.7	13.0*	14.0*
CCN(C(=O)COC(=O)c1[nH]c(=O)[nH]c(=O)c1N)c1ccccc1	-2.3	12.9*	i	5.8	24.2*	28.0*
O=C(COc1ncnc2ccccc12)Nc1cccc([N+](=O)[O-])c1	20.2	0.1	i	0.6	.	.
O=C(CCl)NC1CCCCN(Cc2ccc(OC(F)(F)F)cc2)C1=O (stereo unspecified)	.	-0.3	.	.	.	.
O=S(=O)(c1cccc(-c2cn3cccnc3n2)c1)N1CCCCCC1	-6.3	5.2	.	14.8	.	.
O=C(Cn1nnc(-c2ccccc2F)n1)Nc1ccc(F)cc1F	.	0.1	.	.	.	.
CCN(C(=O)COC(=O)C1=COCCO1)c1ccccc1	-5.7	-0.2	i	0.6	.	.
CC(=O)COc1ccc2cc(-c3ccccc3)c(=O)oc2c1	3.1	22.8*	.	19.9	57.2*	72.9*
Cc1cc(NCCCN2CCOCC2)n2c(nc3ccccc32)c1C#N	-5.3	30.8*	.	18.9	66.4*	64.0*
O=C(Nc1nc2ccccc2[nH]1)c1cc2ccccc2o1	-4.1	15.9*	i	20.8	44.1*	44.4*
c1ccc2c(c1)NC1(CCCCC1)n1c-2nc2ccccc21	-9.8	63.3*	.	-2.9	7.3	12.1*
Cc1ccc(NC2=C(Cl)C(=O)OC2OC(=O)c2ccccc2)c(C)c1 (stereo unspecified)	37.6	-0.4	i	4.5	.	.
Cc1nn(-c2ccccc2)c2sc(C(=O)OC3CCOC3=O)cc12 (stereo unspecified)	7.8	20.4*	.	4.6	10.9	13.4*
Cc1cccn2c(=O)c3cc(C(=O)NC4CCCC4)c(=N)n(CCCN4CCOCC4)c3nc12	-2.8	34.7*	.	-4.2	9.1	12.2*
COC(=O)Cc1cc(=O)oc2cc(O)ccc12	-7.9	50.1*	.	-4.3	75.0*	68.7*
Cc1ccc(-n2c(SCC(=O)Nc3ccc4c(c3)OCCO4)nnc2-c2cnccn2)cc1	.	0.0	.	.	.	.
